Vaccinia Venus: inhibitors of vaccinia virus (Venus reporter) | Vaccinia virus Venus reporter expression, fluorescence | Potency, µM (top dose mostly 36.5 µM), without a hit: at the top dose activity change, negative = inhibition, actives largely listed as inhibitors | 330,000 compounds, 0.46% hits | AID 720580; calls by dose curve; tested in A549 cells; also: nearly all actives have a fitted effect of over 30% in size
FMDV antiviral: antivirals against foot and mouth disease virus; FMDV antiviral cell-based qHTS; Potency, µM (doses to about 57.9 µM), without a hit: top-dose activity change, negative = inhibition, usual class: inhibitors; 410,000 compounds, 1.2% hits; AID 1159524; calls by dose curve; tested in HEK293T cells; also: read-out not given here; nearly all actives have a fitted effect of over 45% in size
Marburg entry inh: Marburg virus entry inhibition. Marburg virus pseudotyped entry inhibition, cell reporter. Potency, µM (titrated, usually from 37.8 µM), for the others: at the highest dose activity change, negative = inhibition, actives largely listed as inhibitors. 300,000 compounds, 1.8% hits. AID 540276; calls by dose curve; tested in HEK293 cells
LASV entry inh: inhibitors of Lassa virus binding or cell entry; Lassa virus pseudotype entry inhibition, cell reporter; Potency, µM (highest dose often 37.9 µM), inactives show top-dose activity change, negative = inhibition, most hits filed as inhibitors; 300,000 compounds, 1.2% hits; AID 540256; calls by dose curve; tested in HEK293 cells; also: nearly all actives have a fitted effect of over 50% in size
HCV inh: HCV inhibition; Huh7.5.1 HCVcc-Cre infection, luciferase reporter, 44 h; Potency, µM (series often up to 41.8 µM), inactives show at the top dose activity change, negative = inhibition, actives largely listed as inhibitors; 340,000 compounds, 3.4% hits; AID 651820; active = well fitted inhibition curve with a large enough effect; inconclusive = small, poorly fitted or top-dose-only effect, or another doubt; inactive = no such curve, though single readings can be large or run the other way
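Cells (1,000/well) were plated 4 h before compound, then infected with HCVcc-Cre virus (~0.5 moi). After 44 h further culture, infection was read as luciferase luminescence following a 15 min substrate incubation at room temperature.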
VACV mCherry inh: inhibitors of vaccinia virus infection (mCherry reporter signal) | Vaccinia virus mCherry reporter infection, fluorescence | Potency, µM (top dose mostly 36.5 µM), for inactives: at the highest dose activity change, negative = inhibition, most hits filed as inhibitors | 310,000 compounds, 0.63% hits | AID 720579; calls by dose curve; tested in A549 cells; also: nearly all actives have a fitted effect of over 35% in size
An asterisk follows results filed as active; i = inactive; u = inconclusive; x = not tested or not shown; + = active, no number; ! = not confirmed by another sample; [ ] = remark or other dose. In the library only some 5.3% were active in any assay of this set; here they are far more common. % is scaled to controls: 0 for no effect and ±100 for the full control effect; potency is read from the fitted curve at half-maximal effect.

SMILES | Vaccinia Venus | FMDV antiviral | Marburg entry inh | LASV entry inh | HCV inh | VACV mCherry inh
Cc1ccc(-c2nc(C(Cl)Cl)c3ccccc3n2)cc1 | x | 39% | x | x | 3.5µM* | x
CCc1ccc(-c2nc(CN3CCCC(C(=O)NCc4ccc(C)cc4)C3)c(C)o2)cc1 (centres undefined) | -21% | u | -2%[46.1 µM] | u | x | u
CN(C1CCCCC1)S(=O)(=O)c1ccc(NC(=O)c2ccco2)cc1 | -14% | -7% | -6% | 11µM* | 2% | x
O=C(c1ccc(F)c(F)c1)N1CCOc2ccc(CN3CCN(CCO)CC3)cc2C1 | 0% | -2% | x | x | x | i
COc1ccc(/C(C)=N/NC(=O)c2cccc(S(=O)(=O)N3CCCC3)c2)c(O)c1 | u | -26% | u | u | 3.2µM* | 5.6µM*
CCc1nc(N)nc(N)c1-c1ccc(Cl)cc1 | u | -9% | u | 3.3µM* | u | 8.9µM*!
COc1cc(N/C(N)=N/c2nc(C)cc(C)n2)c(OC)cc1Cl | x | u | 9.2µM* | -23% | u | x
COc1ccccc1CNC(=O)COC(=O)c1cccc(S(=O)(=O)N2CCOCC2)c1 | -2% | -7% | 2%[46.1 µM] | -17% | 11µM* | -10%
CCOc1cc2sc(N3CCC(C(=O)Nc4ccccc4Cl)CC3)nc2cc1Br | -17% | 4% | 4%[46.1 µM] | x | x | 2%
CCN(CC)S(=O)(=O)c1cccc(NC(=O)c2ccc(SC)cc2OC)c1 | -23% | u | -14%[46.1 µM] | u | 11µM* | u
COc1ccc(NC(=O)CSc2nc3ccccc3nc2N2CCC(C)CC2)cc1 | -11% | 4% | u | u | x | -15%
COc1ccc(NC(=O)c2ccc(Cl)nc2)cc1S(=O)(=O)N1CCOCC1 | x | -19% | x | x | u | x
O=C(NC1CCCC1)C1C(c2ccc(C(F)(F)F)cc2)=Nc2ccccc2N1C(=O)c1cc2ccccc2[nH]1 (centres undefined) | -22% | 14% | x | x | x | -9%
Cc1ccc(C)n1-n1cnc2sc(-c3ccccc3)cc2c1=O | -14% | u | -2% | -28% | 22µM* | i
CN(C)c1ccc(/C=C/c2ccnc3ccccc23)cc1[N+](=O)[O-] | -10% | x | x | x | x | i
COc1ccc(OC)c(C2=NOC(C(=O)Nc3cc(C)nn3-c3ccccc3)C2)c1 (centres undefined) | u | -13% | 0% | -2% | 2% | +
C=CCNc1nc(Cl)nc(Nc2cc(Cl)ccc2OC)n1 | -4% | -12% | 13µM* | 3% | -15% | -14%
COc1cc(-c2cc(C)c3c(OC)ccc(OC)c3n2)cc2c1OCCN(C(=O)CCn1ccc(C)n1)C2 | -2% | -13% | x | x | x | -12%
CCOc1ccccc1NC(=O)c1nc(SCc2ccccc2F)ncc1Cl | 6% | x | x | x | x | 0%
CCOc1ccc(N(C(C)C(=O)Nc2ccc(OC)cc2)S(C)(=O)=O)cc1 (centres undefined) | -15% | x | 6% | u | 6% | -14%
C=CCn1c(NS(=O)(=O)c2ccccc2)c(S(=O)(=O)c2ccc(C)cc2)c2nc3ccccc3nc21 | -8% | u | -16% | -12% | -14% | -14%
Cn1c(N)c(C(=O)COC(=O)/C=C/c2ccc(Cl)cc2)c(=O)n(C)c1=O | -21% | u | -23% | 11% | -30% | -14%
COc1ccc(N=C2C(=Nc3ccc(OC)cc3)N(c3ccc(N(C)C)cc3)C(=S)N2c2ccc(OC)cc2)cc1 | -6% | 16% | u | -5% | 1.1µM* | -5%
COc1ccc2oc(C(=O)NCc3ccccc3CN3CCCC3)c(C)c2c1 | x | -20% | x | x | u | x
Cc1nc([N+](=O)[O-])c(Br)n1CC(=O)c1ccc(Cl)cc1 | u | -32% | u | u | 10µM* | x
SMILES | Vaccinia Venus | FMDV antiviral | Marburg entry inh | LASV entry inh | HCV inh | VACV mCherry inh
CN1C(=O)/C(=C/c2ccccc2Cl)Sc2ccc(C(=O)N3CCCC3)cc21 | x | -28% | x | x | u | x
O=C(CSc1nc2c([nH]c3ccccc32)c(=O)n1-c1cccc(Cl)c1)N1CCc2ccccc21 | -2% | -18% | x | 11%[46.1 µM] | x | 6%
COc1ccc(CCNc2ncnc3cc(OC)c(OC)cc23)cc1OC | -21% | 20µM* | u | u | 10µM* | i
COCc1c(C(=O)NCC2CCCN(C)C2)cnn1-c1ncc2c(n1)-c1ccccc1CCC2 (centres undefined) | -10% | 6% | x | x | x | i
CC(Sc1ccc(S(=O)(=O)N2CCOCC2)cn1)c1ccccc1Cl (centres undefined) | -14% | -25% | u | 8.9µM* | 2% | -13%
COc1cc(NC(=O)c2ccc(S(=O)(=O)N(C)c3ccccc3)cc2)cc(OC)c1 | -17% | -11% | x | x | 11µM* | -4%
Cc1nc(CC(=O)N2CCC(n3c(C4CCC4)nc4cccnc43)CC2)cs1 | -9% | -18% | x | x | x | 0%
CCOC1=C2[C@H](c3ccc(CC)cc3)N(S(=O)(=O)c3ccc(C)cc3)C[C@H]2C(C#N)(C#N)C(C#N)(C#N)C1 | 3% | 35µM* | x | x | x | i
CCc1nc(-c2ccc(OC)c(OC)c2)cc2cc(OC)c(OC)cc12 | -7% | -22% | -3% | 0% | 3.2µM* | -8%
CCN(CC)C(=O)CSc1nc(-c2cccs2)cc(-c2cccs2)c1C#N | x | 0% | u | 18µM* | 2.5µM* | x
COc1cccc(/C=N/NC(=O)c2cnccn2)c1O | -5% | 13% | x | x | -8% | 4.5µM*
COc1cc(OC)c(/C=C/c2ccncn2)c(OC)c1 | -8% | x | x | x | x | -4%
COc1ccc(NC(=O)C2SC(=S)N=C2N)cc1 (centres undefined) | x | x | 9% | x | x | x
CCOC(=O)C1CCN(Cc2cnc(Oc3ccc(OC)cc3)s2)CC1 | x | -11% | -11% | 1.5µM* | 6% | x
O=C(C[n+]1cccc2cc(Cl)ccc21)c1ccc2ccccc2c1 | 350% | x | x | x | x | u
CCOC(=O)N1CCc2c(sc3c2C(=O)NC(c2ccccc2)N3)C1 (centres undefined) | -27% | u | 3.2µM* | u | -18% | x
O=C(Nc1nc2ccccc2n1CCN1CCOCC1)c1cn(-c2ccccc2)nc1-c1ccccc1 | u | 0% | u | u | 10µM* | 28µM*
CC(=O)N1CCN(c2ccccc2NC(=O)COc2cc(C)ccc2C(C)C)CC1 | -32% | u | u | u | u | x
COc1ccc(C2NCCc3c2[nH]c2ccccc32)cc1COc1ccc(F)cc1 (centres undefined) | x | u | u | 23µM* | 10µM* | x
CCOC(=O)c1c(NC(=O)CSc2nnc(Cc3ccccc3)o2)sc(C(C)=O)c1C | x | u | -22% | -28% | u | x

Bioassay records (PubChem BioAssay)
